Experiment [1] in a line: CCTE_Mundy_HCI_hNP1_Pro_ResponderAvgInten: CCTE's Proliferation Assay in human neuroprogenitor cells, Mundy Lab (AID 2284224). The procedure, abridged: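 Proliferation was scored as BrdU labelling intensity in human neural progenitors derived from WA09 embryonic cells, measured 26.25 hours after chemical dosing. Activity was fitted relative to DMSO.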
Experiment [2] in a line: CCTE_Mundy_HCI_Cortical_NOG_BPCount: CCTE's Neurite Outgrowth Assay in rat cortical cells for Branch Point Count, Mundy Lab (AID 2284237; active = hit-call score of the fitted dose curve at least 0.9, where 1 is the maximum; inactive = score below 0.9;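 for AC50: branch points counted about two days after chemical exposure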). The procedure, abridged:
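Measured 50.33 h after dosing, this morphology endpoint uses rat primary cortical cultures labelled for betaIII-tubulin. Branch points are quantified by high-content imaging, with DMSO as negative control and baseline.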

Experiment [3] in a line: CCTE_Mundy_HCI_hNP1_CellTiter: CCTE's Cell Titer-Glo 2 Assay in human neuroprogenitor cells for Viability, Mundy Lab (AID 2284241).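 For AC50: a hit is a drop in ATP luminescence versus DMSO meaning reduced viability.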 The procedure, abridged:
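Human neural progenitor cells (hNP1, WA09-derived) were plated on poly-L-ornithine/laminin and grown 40 to 44 hours at 37 °C, 5% CO2 before chemical addition. Twenty-four hours later, ATP was measured by CellTiter-Glo luminescence; loss of signal versus DMSO indicates reduced viability.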
Background: Cellular ATP, detected with luciferase, serves as a proxy for viable cell number.

A short description of experiment [4]: TAMU_PeakParms_SingleDonor1434_QT: Texas A&M University (TAMU) 1.5-hr Human Induced Pluripotent Stem Cell (iPSC)-derived Cardiomyocytes Calcium (Ca+2) Flux Assay for Cardiotoxicity: QT (decay-rise ratio) (AID 2284235). Summed up: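 Decay/rise ratio of calcium-flux fluorescence scored after 90 min exposure (37C) of donor 1434 iPSC cardiomyocytes to 0.2–100 uM (0.5% DMSO). Beat-cessation and severe-notch points removed; POD is EC05, a 5% rise over DMSO.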

A short description of experiment [5]: CCTE_Mundy_HCI_Cortical_NOG_NeuronCount: CCTE's Neurite Outgrowth Assay in rat cortical cells for Neuron Count, Mundy Lab (AID 2284236).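 Note: neurons counted by imaging betaIII-tubulin and Hoechst stained cortical cells; cells exposed to compound for about 48 hours before fixation.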 Summed up:
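Read-out: neuron number by high-content imaging of betaIII-tubulin (Alexa Fluor-488) and Hoechst-labelled rat primary cortical cells.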

The nature of experiment [6]: UKN4_HCS_LUHMES_cell_viability: Viability Assessment in the University of Konstanz (UKN) Leist Lab Neurite Outgrowth Assay in human LUHMES cells (UKN4) (AID 2284232; active = hit-call score of the fitted dose curve at least 0.9, where 1 is the maximum; inactive = score below 0.9). The procedure, abridged:
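Cells switched to differentiation medium at day 0, replated on day 2 in medium lacking cAMP and GDNF, and compound-treated once attached. Live staining began 23.5 h later, imaging followed at 24 h.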

A short description of experiment [7]: BSK_BT_PBMCCytotoxicity: PBMC Cytotoxicity Assessment in the BioMAP Diversity Plus: BT Assay (AID 2284225; active = hit-call score of the fitted dose curve at least 0.9, where 1 is the maximum; inactive = score below 0.9;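 note: PBMC viability measured by Alamar Blue dye reduction fluorescence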). Conditions: primary human B cells with PBMC. The procedure, abridged: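 Viability by Alamar Blue reduction (6 h, ex/em 546/580 nm) after 90 h culture of SEB/TSST-1-activated PBMC (20 ng/mL each) given compound 1 h before activation. DMSO served as baseline for curve fitting.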

Read-out in experiment [8]: Secreted IgG (sIgG), gene 3500
Briefly: BSK_BT_sIgG: BioMAP Diversity Plus: BT Assay for Secreted IgG (sIgG) Biomarker Activity (AID 2284226; active = hit-call score of the fitted dose curve at least 0.9, where 1 is the maximum; inactive = score below 0.9). Conditions: primary human B cells with PBMC. Summed up:
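Cells (B cells with peripheral blood mononuclear cells) are dosed, cultured 24 h, then supernatant IgG is measured by ELISA. DMSO serves as negative control; curves are fitted for signal increase.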

The nature of experiment [9]: BSK_BT_Bcell_Proliferation: Viability Assessment in the BioMAP Diversity Plus: BT Assay for B cell Proliferation (AID 2284227; active = hit-call score of the fitted dose curve at least 0.9, where 1 is the maximum; inactive = score below 0.9). Conditions: primary human B cells with PBMC. The procedure, abridged: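 Human B cells co-cultured with PBMC were dosed with test chemicals and relative cell number was quantified by SRB staining at 72 h. Cells were fixed in 10% TCA, stained with 0.1% SRB and read at 560 nm. Activity was fitted in the positive direction against DMSO.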

Read-out in experiment [10]: Interleukin 6 (IL6), IL6 (gene 3569)
The experiment in a line: BSK_BT_xIL6: BioMAP Diversity Plus: BT Assay for Interleukin 6 (IL6) Biomarker Activity (AID 2284228; active = hit-call score of the fitted dose curve at least 0.9, where 1 is the maximum; inactive = score below 0.9). Conditions: primary human B cells with PBMC. Summed up:
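Chemical added to human B cell/PBMC co-culture → 24 h → supernatant IL-6 by Luminex xMAP → fit vs DMSO baseline, upward direction.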

Read-out in experiment [11]: Interleukin 17A (IL17A), IL17A (gene 3605)
Briefly: BSK_BT_xIL17A: BioMAP Diversity Plus: BT Assay for Interleukin 17A (IL17A) Biomarker Activity (AID 2284229; active = hit-call score of the fitted dose curve at least 0.9, where 1 is the maximum; inactive = score below 0.9). The settings on record: primary human B cells with PBMC. Summed up:
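Chemicals were added to a human B cell and PBMC co-culture. After 24 h, secreted IL-17A was measured with Luminex xMAP. Curves were fitted in the positive direction, with DMSO wells as baseline.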

Read-out in experiment [12]: Tumor necrosis factor (Homo sapiens) (UniProt P01375)
The experiment in a line: BSK_BT_xTNFa: BioMAP Diversity Plus: BT Assay for Tumor necrosis factor alpha (TNF-alpha) Biomarker Activity (AID 2284230; active = hit-call score of the fitted dose curve at least 0.9, where 1 is the maximum; inactive = score below 0.9). Conditions: primary human B cells with PBMC. The procedure, abridged: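 B cells with PBMC in co-culture, dosed and sampled at 24 h; secreted TNF-alpha measured by Luminex xMAP bead assay. Activity fitted in the gain direction against DMSO as negative control and baseline.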

Read-out in experiment [13]: Vascular cell adhesion molecule 1 (VCAM1), VCAM1 (gene 7412)
The experiment in a line: BSK_MyoF_VCAM1: BioMAP Diversity Plus: MyoF Assay for Vascular cell adhesion molecule 1 (VCAM1) Biomarker Activity (AID 2284231; active = hit-call score of the fitted dose curve at least 0.9, where 1 is the maximum; inactive = score below 0.9). Conditions: primary human lung fibroblasts. Summed up: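 Steps: fibroblasts from human lung exposed to compound; biomarker quantified by ELISA at 24 h; values analysed for upward change over the DMSO baseline.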

Read-out in experiment [14]: Collagen I, COL1A1 (gene 1277)
The experiment in a line: BSK_MyoF_CollagenI: BioMAP Diversity Plus: MyoF Assay for Collagen I Biomarker Activity (AID 2284238; active = hit-call score of the fitted dose curve at least 0.9, where 1 is the maximum; inactive = score below 0.9). Conditions: primary human lung fibroblasts. Summed up:
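Multiplexed primary human lung fibroblast system; Collagen I measured by ELISA at 24 h post-dose. Increases are referenced to DMSO.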

Read-out in experiment [15]: Collagen III, COL3A1 (gene 1281)
The experiment in a line: BSK_MyoF_CollagenIII: BioMAP Diversity Plus: MyoF Assay for Collagen III Biomarker Activity (AID 2284239; active = hit-call score of the fitted dose curve at least 0.9, where 1 is the maximum; inactive = score below 0.9). Conditions: primary human lung fibroblasts. Summed up: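 Compounds are added to primary human lung fibroblasts and left for 24 hours. Collagen III is then quantified by ELISA. Analysis takes DMSO as baseline and fits increases in signal.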

Read-out in experiment [16]: Interleukin 17F (IL17F), IL17F (gene 112744)
Briefly: BSK_BT_xIL17F: BioMAP Diversity Plus: BT Assay for Interleukin 17F (IL17F) Biomarker Activity (AID 2284243; active = hit-call score of the fitted dose curve at least 0.9, where 1 is the maximum; inactive = score below 0.9). Conditions: primary human B cells with PBMC. The procedure, abridged:
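Measures secreted IL-17F from a human B cell plus PBMC co-culture at 24 h post-dose by Luminex xMAP, with DMSO defining baseline activity.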

Read-out in experiment [17]: Actin alpha 1 (ACTA1), ACTA1 (gene 58)
The experiment in a line: BSK_MyoF_ACTA1: BioMAP Diversity Plus: MyoF Assay for Actin alpha 1 (ACTA1) Biomarker Activity (AID 2284244; active = hit-call score of the fitted dose curve at least 0.9, where 1 is the maximum; inactive = score below 0.9). The settings on record: primary human lung fibroblasts. The procedure, abridged:
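Cells were exposed to chemical for 24 h before a-SMA levels were quantified by ELISA in human lung fibroblasts. Increases were fitted against DMSO as negative control; parallel SRB staining (0.1% after 10% TCA fixation, 560 nm) assessed cytotoxicity.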

Read-out in experiment [18]: Interleukin 2 (IL2), IL2 (gene 3558)
Briefly: BSK_BT_xIL2: BioMAP Diversity Plus: BT Assay for Interleukin 2 (IL2) Biomarker Activity (AID 2284245; active = hit-call score of the fitted dose curve at least 0.9, where 1 is the maximum; inactive = score below 0.9). The settings on record: primary human B cells with PBMC. The procedure, abridged: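 The BT system combines human B cells with peripheral blood mononuclear cells. Twenty-four hours after chemical dosing, secreted IL-2 was measured with xMAP bead technology, and responses were analyzed as increases over DMSO controls.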

Read-out in experiment [19]: Basic fibroblast growth factor (bFGF), FGF2 (gene 2247)
Briefly: BSK_MyoF_bFGF: BioMAP Diversity Plus: MyoF Assay for Basic fibroblast growth factor (bFGF) Biomarker Activity (AID 2284246; active = hit-call score of the fitted dose curve at least 0.9, where 1 is the maximum; inactive = score below 0.9). Conditions: primary human lung fibroblasts. The procedure, abridged:
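Chemicals are added to human lung fibroblast cultures and incubated 24 h. bFGF is then measured by ELISA, while parallel cultures receive SRB staining for total protein as a cytotoxicity check. Data are fitted upward against DMSO.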

Values joined by “and” are separate entries in the source; they are usually repeats but may differ in a detail not shown here. Equal entries are not always repeated. Results filed as inconclusive are left out. The source holds several records for some structures; these can differ, active in one and inactive in another. Active and inactive are the calls of the source. Rule for the calls, unless noted: active = hit-call score of the fitted dose curve at least 0.9, where 1 is the maximum; inconclusive = response in the unintended direction; inactive = score below 0.9.

Tumor necrosis factor (Homo sapiens), sequence (P01375 whole entry, looked up): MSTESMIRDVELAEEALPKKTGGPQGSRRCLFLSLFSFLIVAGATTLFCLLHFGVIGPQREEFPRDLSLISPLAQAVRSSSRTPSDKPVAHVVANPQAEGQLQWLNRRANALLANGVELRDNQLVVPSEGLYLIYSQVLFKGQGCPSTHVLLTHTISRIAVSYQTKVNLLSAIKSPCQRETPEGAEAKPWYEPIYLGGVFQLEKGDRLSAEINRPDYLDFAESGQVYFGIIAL

`C=CCC1=C(C)[C@@H](OC(=O)[C@@H]2[C@@H](C=C(C)C)C2(C)C)CC1=O`: the outcome in experiment [1] and in experiment [2] was inactive. For the same molecule, the AC50 in experiment [3] is 7.56 µM (active).

`CNC(=O)ON=CC(C)(C)SC`: the result in experiment [4], in experiment [2] and in experiment [3] was inactive.

As to `CCCCOC(=O)c1ccccc1C(=O)OCCCC`, the call in [5] and in experiment [2] was inactive.

As for `COP(=S)(OC)Oc1nc(Cl)c(Cl)cc1Cl`, the figures for the AC50 in experiment [5] and in experiment [2] were 15 µM (active) and 24.1 µM (active), respectively. Besides, in experiment [3], the call was inactive.

As for `COP(N)(=O)SC` (stereo unspecified), the result in experiment [5], in [2] and in experiment [3] was inactive.

As for `CCOC(=O)CC(SP(=S)(OC)OC)C(=O)OCC` (stereo unspecified), the result in [1] and in [3] was inactive. Also, the AC50 in experiment [5] was 23.9 µM (active); in experiment [3], 72.8 µM (active).

`CCCCC(CC)COC(=O)c1ccccc1C(=O)OCC(CC)CCCC` (stereo unspecified): the AC50 in [1] was 9.27 µM (active) and 3.62 µM (active); in experiment [3], 9.22 µM (active).

For `CC(C)(C)c1ccc(CSc2cnn(C(C)(C)C)c(=O)c2Cl)cc1`, the half-maximal activity concentration (AC50) in experiment [1] was 4.85 µM (active); in experiment [5] it was 0.0982 µM (active); in experiment [2], 0.00299 µM (active); in experiment [3] it was 11.5 µM (active).

With `Cc1ccc(-c2c(Cl)nc(C#N)n2S(=O)(=O)N(C)C)cc1`, the AC50 in experiment [1] was 50 µM (active); in experiment [5] it was 50 µM (active); in [2], 78 µM (active); in [3] it was 85.4 µM (active).

In the case of `CO/C=C(/C(=O)OC)c1ccccc1Oc1cc(Oc2ccccc2C#N)ncn1`, the AC50 in [5] is 4.67 µM (active); in experiment [2] it was 2.23 µM (active).

Turning to `C=CCC1=C(C)C(OC(=O)C2C(C=C(C)C)C2(C)C)CC1=O` (stereo unspecified), the call in experiment [6], in [2] and in [3] was inactive.

With `COc1cnc(OC)n2nc(NS(=O)(=O)c3c(OCC(F)F)cccc3C(F)(F)F)nc12`, the result in experiment [7], in [8], in experiment [9], in [10], in [11] and in [12] was inactive. The outcome in [13], in experiment [14], in experiment [15], in [16], in experiment [17] and in experiment [18] was inactive. Moreover, in experiment [19], the outcome was inactive.

One may read the AC50 as the concentration at which the activity in the assay is half-maximal.

Source of the values: PubChem BioAssay (EPA / NIEHS).
